From PubChem BioAssay
Hits are enriched below; roughly 7.5% of the tested compounds scored in any of these assays.
FMDV antiviral = antivirals against foot and mouth disease virus | FMDV antiviral cell-based qHTS | Potency, µM (titrated, usually from 57.9 µM), without a hit: top-dose activity change, negative = inhibition, usual class: inhibitors | 410,000 compounds, 1.2% hits; calls by dose curve; tested in HEK293T cells; further: read-out not given here; potency means the concentration at half of the fitted maximal effect; nearly all actives have a fitted effect of over 45% in size
HCV inhibitor = blocks hepatitis C virus | Potency, µM (top dose mostly 41.8 µM), without a hit: at the highest dose activity change, negative = inhibition, hits mostly inhibitors | Huh7.5.1 HCVcc-Cre infection, luciferase reporter, 44 h | 340,000 compounds, 3.4% hits; further: potency means the concentration at half of the fitted maximal effect
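Infectious HCVcc-Cre (~0.5 moi) was added to cells just after compound, with cells seeded 4 h earlier at 1,000 per well. Luciferase activity after 44 h culture reported infection; substrate was incubated 15 min at room temperature before reading.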
Giardia FBPA inh = Giardia lamblia aldolase inhibition; Potency, µM (highest dose often 59.6 µM), inactives show at the top dose activity, negative = inhibition, most hits filed as inhibitors; A8B2U2; 290,000 compounds, 0.71% hits; purified Giardia FBPA; further: potency means the concentration at half of the fitted maximal effect; nearly all actives have a fitted effect of over 55% in size
Target sequence (A8B2U2 whole entry, looked up): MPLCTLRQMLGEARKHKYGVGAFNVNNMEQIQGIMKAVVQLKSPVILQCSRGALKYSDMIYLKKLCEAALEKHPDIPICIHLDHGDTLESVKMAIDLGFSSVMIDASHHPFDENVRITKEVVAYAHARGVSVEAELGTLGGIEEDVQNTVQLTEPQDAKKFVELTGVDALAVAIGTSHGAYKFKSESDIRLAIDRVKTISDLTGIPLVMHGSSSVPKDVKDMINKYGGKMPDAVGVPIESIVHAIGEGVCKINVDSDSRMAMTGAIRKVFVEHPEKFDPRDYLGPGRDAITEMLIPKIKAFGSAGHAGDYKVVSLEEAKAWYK
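Giardia FBPA (40 nM reagent) was preincubated 10 min at RT with compound (up to 57.5 uM final), then substrate plus GAPDH/TPI/NAD/arsenate coupling system with diaphorase/resazurin was added; resorufin fluorescence (525/598 nm) was read after 20 min.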
HCMV antiviral = human cytomegalovirus inhibition | HFF cells, HCMV-luciferase reporter, 72 h; active compounds read low | activity change, negative = inhibition, % at 57.5 µM | 410,000 compounds, 4.5% hits; in the data active means activity change below about -60%; inconclusive means no clear call, values can overlap the other calls; inactive means above about -39%
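Inhibition of viral replication was scored as loss of reporter luminescence in HFFs infected with HCMV-luciferase (MOI 1 PFU/cell) for 72 h; compounds tested at 2 doses, normalized to buffer and Salinomycin controls.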
Vaccinia mCherry = inhibitors of vaccinia virus infection (mCherry reporter signal). Vaccinia virus mCherry reporter infection, fluorescence. Potency, µM (doses to about 36.5 µM), for inactives: top-dose activity change, negative = inhibition, most hits filed as inhibitors. 310,000 compounds, 0.63% hits. AID 720579; calls by dose curve; tested in A549 cells; further: potency means the concentration at half of the fitted maximal effect; nearly all actives have a fitted effect of over 35% in size
VACV Venus inh = vaccinia inhibition (Venus reporter); Vaccinia virus Venus reporter expression, fluorescence; Potency, µM (top dose mostly 36.5 µM), inactives show at the top dose activity change, negative = inhibition, usual class: inhibitors; 330,000 compounds, 0.46% hits; calls by dose curve; tested in A549 cells; further: potency means the concentration at half of the fitted maximal effect; nearly all actives have a fitted effect of over 30% in size
* hit, by the source's call; i = inactive; ? = inconclusive; nt = not tested or not shown; + = active, no number; [ ] = remark or other dose. Unless noted, the call rests on the fitted dose curve; in most records, active means well fitted curve in the direction sought with a large enough effect; inconclusive means small, poorly fitted or top-dose-only effect, or another doubt; inactive means no such curve, though single readings can be large; an effect the other way counts as inactive or inconclusive. On the % scale 0 is the no-effect control and ±100 the full control effect.

SMILES	FMDV antiviral	HCV inhibitor	Giardia FBPA inh	HCMV antiviral	Vaccinia mCherry	VACV Venus inh
O=[N+]([O-])c1cc([N+](=O)[O-])c2oc(-c3ccccc3)c(Br)c2c1O	?	-23.8%	3.6%	nt	-1.5%	?
COCCCNc1nc2c(S(=O)(=O)c3ccc(C)c(C)c3)nnn2c2ccc(Cl)cc12	-7.2%	nt	nt	5.6	-24.8%	-17.5%
Cn1cccc1C1C=C(c2ccc(C(C)(C)C)cc2)Nc2ncnn21 (stereo not given)	-57.6%	?	nt	-80.4*	?	?
CN(C)c1ccc(-c2nnc(SCC(=O)NCc3ccco3)n2C)cc1	nt	nt	nt	nt	-11.4%	-13.0%
CCOC(=O)/C(=C\c1cccc(O)c1)c1nc2sc(C)c(C)c2c(=O)[nH]1	11.2µM*	0.9%	2.1%	-99.4*	?	?
Clc1ccc(Cl)c2sc(N3CCCC3)nc12	9.1%	?	12.6%	-10.4	nt	nt
COc1cccc(-n2c(-c3ccco3)nc3c(cnn3-c3ccc(C)cc3)c2=O)c1	?	nt	nt	-76.0*	-28.1%	-15.4%
CC(C)Cn1c(N)c(C(=O)CSc2nnc(C3CC3)n2C2CC2)c(=O)n(C)c1=O	-17.4%	5.3%	nt	-1.3	i	-8.6%
CN1CC[C@@]2(C)c3cc(O)ccc3N(C)C12 (stereo not given in full)	nt	nt	2.81µM*	nt	-22.2%	-15.1%
O=C(c1ccc(F)cc1)N1CCN2C(=O)c3ccccc3C12c1ccc(Cl)cc1 (stereo not given)	-12.0%	-4.3%	-3.4%	-63.6*	i	-14.2%
CC1(C)OC(=O)C(=CNc2cccc(O)c2)C(=O)O1	49.2%	10.6%	-2.0%	4.4	-18.4%	-15.0%
CN(C)c1cccc(NC2=CC(=[N+]3CCOCC3)CC(C)(C)C2)c1	3.7%	7.9%	8.7%	47.5	i	-8.8%
OC[C@@H]1CN(Cc2ccc(-c3ccccc3)cc2)C[C@H](n2cnc3c(Nc4ccccc4)ncnc32)O1	31.6µM*	nt	nt	-64.8*	?	-28.4%
O=Nc1c2cc3ccccc3[nH]c-2c2ccccc12	-21.7%	?	nt	64.6	?	?
CSc1nnc(NC(=O)c2nc(S(=O)(=O)Cc3ccccc3)ncc2Cl)s1	6.31µM*	12.6µM*	nt	-101.7*	-1.4%	-2.3%
Cc1cc(C)c(NC(=O)CSc2nc(=O)[nH]c3c2CCCC3)c(C)c1	-25.8%	nt	nt	9.3	-11.1%[7.34 µM]	-3.7%[7.34 µM]
O=S1(=O)N(Cc2ccccc2)CCCN1Cc1ccc(F)cc1Cl	6.8%	nt	nt	+	-5.0%	-8.5%
COC(=O)Nc1nc2ccc(C(=O)c3ccccc3)cc2[nH]1	29.2%	nt	-1.1%	nt	-32.9%	-25.7%
CCNc1nc(NCC)nc(Oc2ccc(C(=O)OC)cc2)n1	-8.8%	-14.1%	-0.2%	-15.0	nt	nt
CNC(=O)C[C@H]1C(=O)N(c2ccc(Br)cc2)C[C@@H]1C	-12.1%	nt	nt	19.7	-20.7%	-7.8%
CCN(C(=O)CN(C)Cc1c(F)cccc1Cl)c1c(N)n(Cc2ccccc2)c(=O)[nH]c1=O	-7.2%	30.4%	-4.0%	-65.1*	-12.7%	-6.3%
Cc1ccc(-n2c(C)nnc2SCC(=O)NNC(=O)c2ccco2)cc1	9.5%	17.5%	0.3%	-27.1	-4.9%	-0.5%
Cc1ccc(S(=O)(=O)N2CCOC23CCN(S(=O)(=O)c2c(C)cc(C)cc2C)CC3)cc1	-1.0%	?	nt	-98.0*	i	-23.4%
Cc1nn(-c2ccccc2)c(N)c1Sc1ccc([N+](=O)[O-])cc1	31.6µM*	-24.5%	-13.1%	-28.1	i	-8.5%
CC1=C(O)C(=O)C=C2C1=CC=C1[C@]2(C)CC[C@@]2(C)C3C[C@](C)(C(=O)O)CC[C@@]3(C)CC[C@@]12C (stereo not given in full)	3.98µM*	nt	-22.1%	nt	14.1µM*	11.2µM*
SMILES	FMDV antiviral	HCV inhibitor	Giardia FBPA inh	HCMV antiviral	Vaccinia mCherry	VACV Venus inh
O=C(CN1C(=O)CSc2ccc(S(=O)(=O)N3CCCC3)cc21)NCc1ccccc1Cl	5.5%	nt	nt	1.4	-5.0%	-1.8%
Nc1c(N(Cc2ccco2)C(=O)c2ccc(Cl)cc2)c(=O)[nH]c(=O)n1Cc1ccccc1	-3.1%	31.2%	nt	-70.8*	-21.1%	-14.4%
O=C(C/C=N\OCc1ccc([N+](=O)[O-])cc1)Nc1ccc(Br)cc1	-17.8%	-17.6%	0.0%	-65.5*	-28.3%	-11.4%
CNC(=O)Oc1ccc2c(c1)[C@]1(C)CCN(C)[C@@H]1N2C	0.0%	1.3%[8.37 µM]	?	-17.8	i	-3.2%
CC(Nc1nc(N2CCNCC2)nc2ccccc12)c1ccccc1 (stereo not given)	?	10µM*	1.3%	-36.0	-22.9%	?
O=C(OCn1ncc(Br)c(Br)c1=O)c1c(F)cccc1F	nt	2.82µM*	-3.3%	nt	nt	nt
Cc1ccc(S(=O)(=O)Nc2ccc3c(c2)CCCN3C(=O)c2cccs2)cc1C	-3.7%	nt	nt	?	i	?
CCOC(=O)Nc1ccc2c(c1)N(C(=O)CCN(CC)CC)c1ccccc1S2=O (stereo not given)	-11.0%	-4.4%	1.1%	51.4	10µM*	?
Cc1cc(=O)oc2cc(NC(=O)CC3(CC(=O)O)CCCC3)ccc12	10.8%	18.0%	7.8%	-9.3	-6.4%	-12.6%
CCOc1ccc(-n2c(-c3ccccc3)c(C)n3c4c(=O)n(C)c(=O)n(C)c4nc23)cc1	-18.5%	nt	nt	-28.0	-0.5%	0.0%
CC(=O)Cn1ncc(Br)c(Br)c1=O	?	?	1.4%	-105.4*	?	?
CC(=Nc1ccccc1)C1=C(O)C(Cc2ccccc2)NC1=O (stereo not given)	32.7%	21.4%	nt	-76.4*	-17.3%	?
CC(C)(C)OC(=O)N1CC23CC(c4ccc(F)cc4)C(CC2S1(=O)=O)O3 (stereo not given)	nt	nt	6.1%	nt	nt	nt
O=C(O)CSCC(=O)N1N=C2/C(=C/c3ccccc3)CCCC2C1c1ccccc1 (stereo not given)	-19.3%	6.7%	10.1%	15.9	-12.0%	-1.3%
Nc1c(N(Cc2ccco2)C(=O)c2ccc(Br)cc2)c(=O)[nH]c(=O)n1Cc1ccccc1	13.7%	?	nt	84.9	nt	nt
COc1cc(CCCN2C(=S)NC[C@H]2Cc2ccc(O)cc2)cc(OC)c1OC	-20.5%	11.2µM*	0.7%	-12.7	-25.7%	-21.4%
CCCCCc1cc(=O)oc2c(C(CCN3CCCCC3)c3ccc(OC)cc3)c(OC)cc(OC)c12 (stereo not given)	-11.1%	?	-7.9%	6.6	12.6µM*	?
